This is an account of results in PubChem BioAssay AID1117294 (Broad Institute, 2014).

Structures are written as SMILES. Calls of active or inactive are those of the source.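 How the source made its calls: active means Lowers HeLa cell ATP signal, with fitted half-maximal potency at most twice the top tested dose in every run; inconclusive means runs disagree, or fits flat mid-range or poor; inactive means every run inactive, including signal rising.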

The assay can be described thus: HeLa cell cytotoxicity, dose response, cytotoxicity control, CellTiter-Glo luminescence, dry powder, set 3 (AID 1117294). The following applies: HeLa viability, ATP luminescence (CellTiter-Glo), 72 h; at 0.05 µM.
For `COc1ccc(C2=NN(c3ccc(C(=O)O)cc3)C(c3ccc(OC)c(OC)c3)C2)cc1` (stereo not drawn), the max activity is -16.2% (inactive).

As for `COc1ccc(C(=O)O)cc1S(=O)(=O)Nc1ccc(N2CCCCC2)cc1C(F)(F)F`, the max activity is -17% (inactive). In the case of `COc1ccc(C(=O)O)cc1S(=O)(=O)Nc1cc(C(F)(F)F)ccc1N1CCN(C(C)=O)CC1`, the max activity was -16.6% (inactive).
